From PubChem BioAssay (NCATS) come the findings set out here.

Results filed as inconclusive are left out. Calls of active or inactive are those of the source. Unless noted, calls follow the shape of the full dose curve.

Assay [1] has as its target Glucocorticoid receptor (Homo sapiens) (UniProt P04150). The assay can be described thus: qHTS assay for small molecule antagonists of glucocorticoid receptor signaling (AID 588533; active = well fitted inhibition curve with a large enough effect in the signal ratio, with a control signal flat, not every such curve was filed as active; the % refers to the signal ratio;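 also: cells stimulated with 2 nM dexamethasone as agonist; % is scaled to controls: 0 for no effect and ±100 for the full control effect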). In outline:
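Antagonist-mode qHTS: compound titrations added to GRE-bla HeLa cells, then dexamethasone 2 nM final; 18 h, 37 C. CCF4 FRET fluorescence normalized to dexamethasone and DMSO; IC50 from Hill fit.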
In general terms: qHTS replaces the single test concentration by a dilution series.

Assay [2] can be described thus: qHTS assay for small molecule antagonists of peroxisome proliferator-activated receptor delta signaling (AID 588535; active = well fitted inhibition curve with a large enough effect in the signal ratio, with a control signal flat, not every such curve was filed as active; the % refers to the signal ratio;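 as to max response: cells co-treated with a PPAR-delta agonist as stimulator during compound exposure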). Particulars: HEK293T PPARd-UAS-bla, beta-lactamase FRET ratio, 18 h; 460 nm channel. The essentials:
(§1)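 Reporter: UAS-bla under PPAR-delta response element, HEK293T host. Medium: 2% charcoal/dextran FBS. Dosing: titration, 18 hrs, 37 C. Detection: CCF4, 2 hrs RT, 405 ex/460 and 530 em.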

For assay [3], the target named is Peroxisome proliferator-activated receptor delta (Homo sapiens) (UniProt Q03181). Described as above. In outline:
as §1

The target in assay [4] is Peroxisome proliferator-activated receptor gamma (Homo sapiens) (UniProt P37231). The assay can be described thus: qHTS assay for small molecule agonists of peroxisome proliferator-activated receptor gamma signaling (AID 588536; active = well fitted curve in the direction sought with a large enough effect in the signal ratio, with a control signal flat, not every such curve was filed as active; the % refers to the signal ratio;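 also: 0% = DMSO basal wells and 100% = rosiglitazone at 2 µM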). The essentials: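 HEK293 UAS-bla reporter line, 1% charcoal/dextran FBS; titration, 16 h, 37 C; CCF4 loading 2 h RT; fluorescence 460/530 nm. Normalized to rosiglitazone 2 uM = 100%, DMSO = 0%.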

In assay [5] the target is Vitamin D3 receptor (Homo sapiens) (UniProt P11473). The assay can be described thus: qHTS assay for small molecule antagonists of vitamin D receptor signaling (AID 588541).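 Also: receptor activated by calcitriol during compound treatment; series mostly up to about 77 µM; % is scaled to controls: 0 for no effect and ±100 for the full control effect.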 In outline:
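VDR-UAS-bla HEK293T cells (2000/well, 2% charcoal-stripped FBS) were treated with titrated compounds plus 1-alpha,25-dihydroxyvitamin D3 (50 nM or 3 nM final) for 16 h at 37 C. CCF4 beta-lactamase fluorescence was read; Hill fits gave IC50.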

Assay [6] in a line: qHTS assay for small molecule agonists of retinoid X receptor alpha signaling (AID 588544).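 As to activation: 0% = DMSO basal wells and 100% = reference agonist.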 Conditions: HEK293T RXRa-UAS-bla, beta-lactamase reporter, 18 h; 530 nm emission.
Assay [7] deals with Retinoic acid receptor RXR-alpha (Homo sapiens) (UniProt P19793). Described as above.
For assay [8], the target named is Thyroid hormone receptor beta (Homo sapiens) (UniProt P10828). The assay can be described thus: qHTS assay for small molecule agonists of thyroid hormone receptor beta signaling (AID 588545).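 Also: 0% = DMSO only and 100% = 10 nM T3.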 The essentials:
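Efficacy and EC50 values derive from Hill fits of qHTS titration data, normalized to 10 nM T3 and DMSO-only wells. HEK 293 reporter cells were stimulated for 18 hrs at 37 C, with beta-lactamase activity measured by CCF4 fluorescence.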

A short description of assay [9]: qHTS assay for small molecule antagonists of retinoid X receptor alpha signaling (AID 588546; active = well fitted inhibition curve with a large enough effect in the signal ratio, with a control signal flat, not every such curve was filed as active; the % refers to the signal ratio;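 also: cells stimulated with 9-cis-retinoic acid as agonist; % is scaled to controls: 0 for no effect and ±100 for the full control effect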). Conditions: HEK293T RXRa-UAS-bla, beta-lactamase ratio, antagonist mode; measured here: W530 green channel, cytotoxicity proxy. In outline:
(§2)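 Beta-lactamase reporter inhibition, read as CCF4 fluorescence ratio (ex 405, em 460/530 nm) after 2 h at RT. HEK293T UAS-bla cells, 2500/well, were stimulated with 9-cis-RA at 500 or 100 nM final alongside test compound for 18 h at 37 C.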

Assay [10] concerns the target Retinoic acid receptor RXR-alpha (Homo sapiens) (UniProt P19793). The description is as above. Particulars: HEK293T RXRa-UAS-bla, beta-lactamase ratio, antagonist mode. In outline: as §2
The target of assay [11] is Thyroid hormone receptor beta (Homo sapiens) (UniProt P10828). The assay can be described thus: qHTS assay for small molecule antagonists of thyroid hormone receptor beta signaling (AID 588547; active = well fitted inhibition curve with a large enough effect in the signal ratio, with a control signal flat, not every such curve was filed as active; the % refers to the signal ratio;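 also: cells stimulated with 0.4 nM T3 agonist during compound exposure; series mostly up to about 77 µM; % is scaled to controls: 0 for no effect and ±100 for the full control effect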). Particulars: TR-UAS-bla HEK293, beta-lactamase ratio, antagonist mode, 18 h. The essentials:
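TR-UAS-bla GripTite HEK293 cells in 2% charcoal/dextran FBS medium were preincubated 4 h at 37 C, given compound (0.59 nM to 92 uM) plus 0.4 nM T3 (final) for 18 h, then CCF4 for 2 h at RT; Hill fit gave IC50.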

Assay [12] deals with Voltage-gated inwardly rectifying potassium channel KCNH2 (Homo sapiens) (UniProt Q12809). The assay is described as follows: qHTS Assay for Small Molecule Inhibitors of the Human hERG Channel Activity (AID 588834; active = well fitted inhibition curve with a large enough effect;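 also: top concentration of the series differs between compounds; % is scaled to controls: 0 for no effect and ±100 for the full control effect; lower thallium flux fluorescence means stronger hERG block; nearly all actives have a fitted effect of over 50% in size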). The essentials:
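Blockade is seen as reduced FluxOR thallium-flux fluorescence in U2OS cells expressing hERG from a BacMam construct, in Opti-MEM with 2% FCS. Concentration-response data fitted to the Hill equation for AC50.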

A short description of assay [13]: qHTS assay for small molecule agonists of the antioxidant response element (ARE) signaling pathway (AID 651741; active = well fitted activation curve with a large enough effect in the signal ratio; the % refers to the signal ratio; also: % of control where 0% means no effect). In outline: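 Compounds in DMSO are pinned onto HepG2 ARE-bla cells (2,000/well) that were preincubated 5 h; plates stay 16 h at 37 C, then beta-lactamase activity is detected with LiveBLAzer B/G substrate by fluorescence.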
Assay [14] can be described thus: qHTS assay for small molecule activators of the p53 signaling pathway (AID 651743; active = well fitted activation curve with a large enough effect in the signal ratio, not every such curve was filed as active; the % refers to the signal ratio; also: series mostly up to about 92 µM; % of control where 0% means no effect). Conditions: HCT-116 p53RE-bla, beta-lactamase FRET ratio, 16 h; stronger effect = higher value. In outline: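 Cell-based beta-lactamase reporter (p53 response elements, HCT-116 background). After a 5-hour preincubation, cells received compound for 16 hours at 37 C; substrate development ran 2 hours at room temperature.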

The nature of assay [15]: qHTS assay for small molecule activators of the nuclear factor-kappa B (NF-kB) signaling pathway (AID 651749; active = well fitted activation curve with a large enough effect in the signal ratio; the % refers to the signal ratio; also: series mostly up to about 77 µM; % of control where 0% means no effect). Particulars: NF-kB-bla ME-180 cells, beta-lactamase FRET ratio, 16 h; stronger effect = higher value. In outline: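 Screening used 2,000 ME-180 reporter cells per well exposed to pinned compound (23 nL) or DMSO; after 16 hr at 37C, beta-lactamase expression under NF-kB control was assessed through FRET.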

In assay [16] the target is Vitamin D3 receptor (Homo sapiens) (UniProt P11473). The assay can be described thus: qHTS assay for small molecule agonists of vitamin D receptor signaling (AID 588543).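 Also: 0% = DMSO basal and 100% = reference agonist control.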 In outline: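 Measured: β-lactamase reporter activity (CCF4, 405 nm excitation, 460/530 nm emission) in HEK293T VDR-UAS-bla cells after 16 h compound exposure at 37 °C. Normalization against 50 nM 1α,25-dihydroxyvitamin D3 and DMSO; Hill-fit EC50.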

Assay [17] deals with Peroxisome proliferator-activated receptor gamma (Homo sapiens) (UniProt P37231). The assay can be described thus: qHTS assay for small molecule antagonists of peroxisome proliferator-activated receptor gamma signaling (AID 588537; active = well fitted inhibition curve with a large enough effect in the signal ratio, with a control signal flat, not every such curve was filed as active; the % refers to the signal ratio;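 also: reporter cells co-stimulated with 50 nM rosiglitazone agonist during compound treatment; % of control where 0% means no effect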). The essentials: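 We seeded GeneBLAzer HEK293 reporter cells at 3000 per well, allowed 6-6.5 h attachment at 37 C, then co-treated with test compound titrations and 50 nM rosiglitazone overnight (16 h). Inhibition was quantified from 460/530 nm emission ratios.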

The target of assay [18] is Glucocorticoid receptor (Homo sapiens) (UniProt P04150). The assay is described as follows: qHTS assay for small molecule agonists of glucocorticoid receptor signaling (AID 588532; active = well fitted curve in the direction sought with a large enough effect in the signal ratio, with a control signal flat; the % refers to the signal ratio;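 also: 100% = dexamethasone at 0.1 µM and 0% = DMSO only wells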). Particulars: HeLa MMTV-bla, beta-lactamase ratio, agonist, 18 h; stronger effect = higher value; percent of dexamethasone control, DMSO zero. The essentials: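 MMTV-bla HeLa, beta-lactamase reporter; medium with 1% charcoal/dextran-stripped FBS; cpds up to 92 uM, 18 h, 37 C; CCF4 readout 460/530 nm; Hill fit → EC50, efficacy vs 0.1 uM dexamethasone = 100%.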
Sequence of Glucocorticoid receptor (Homo sapiens) (P04150 whole entry, looked up): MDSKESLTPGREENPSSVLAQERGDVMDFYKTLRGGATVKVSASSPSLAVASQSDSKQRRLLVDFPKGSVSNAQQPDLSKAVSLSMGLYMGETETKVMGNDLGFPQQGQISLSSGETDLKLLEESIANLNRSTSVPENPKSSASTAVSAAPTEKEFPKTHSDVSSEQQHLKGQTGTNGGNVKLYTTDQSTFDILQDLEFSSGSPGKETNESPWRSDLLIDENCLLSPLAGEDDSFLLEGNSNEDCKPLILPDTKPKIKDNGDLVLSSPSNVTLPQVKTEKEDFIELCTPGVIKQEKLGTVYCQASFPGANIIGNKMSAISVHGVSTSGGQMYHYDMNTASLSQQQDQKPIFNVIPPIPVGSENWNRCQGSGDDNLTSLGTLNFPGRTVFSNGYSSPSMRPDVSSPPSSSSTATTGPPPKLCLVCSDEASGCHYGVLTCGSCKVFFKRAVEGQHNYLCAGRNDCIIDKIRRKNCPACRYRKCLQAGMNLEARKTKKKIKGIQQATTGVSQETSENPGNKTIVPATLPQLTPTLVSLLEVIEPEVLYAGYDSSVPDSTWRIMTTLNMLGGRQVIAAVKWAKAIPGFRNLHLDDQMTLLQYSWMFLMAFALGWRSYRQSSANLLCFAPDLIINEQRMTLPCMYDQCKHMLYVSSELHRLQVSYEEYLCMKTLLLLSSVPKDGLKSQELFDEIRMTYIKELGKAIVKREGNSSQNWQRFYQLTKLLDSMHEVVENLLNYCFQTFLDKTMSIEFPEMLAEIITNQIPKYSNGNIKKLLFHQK

Sequence of Peroxisome proliferator-activated receptor gamma (Homo sapiens) (P37231 whole entry, looked up): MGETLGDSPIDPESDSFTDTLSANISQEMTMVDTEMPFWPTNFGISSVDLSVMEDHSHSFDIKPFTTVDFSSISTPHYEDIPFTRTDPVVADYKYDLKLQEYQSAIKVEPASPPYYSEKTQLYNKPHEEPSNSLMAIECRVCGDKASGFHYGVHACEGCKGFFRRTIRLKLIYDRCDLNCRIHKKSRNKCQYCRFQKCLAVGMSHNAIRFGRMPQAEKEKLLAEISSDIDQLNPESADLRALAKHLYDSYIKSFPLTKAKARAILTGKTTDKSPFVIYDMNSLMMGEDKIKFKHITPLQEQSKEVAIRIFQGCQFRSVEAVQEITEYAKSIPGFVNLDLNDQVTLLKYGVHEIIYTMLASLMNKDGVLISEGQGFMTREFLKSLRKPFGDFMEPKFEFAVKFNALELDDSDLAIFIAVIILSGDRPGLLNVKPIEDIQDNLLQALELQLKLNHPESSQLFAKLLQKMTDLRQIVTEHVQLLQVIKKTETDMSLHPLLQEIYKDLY
Sequence of Peroxisome proliferator-activated receptor delta (Homo sapiens) (Q03181 whole entry, looked up): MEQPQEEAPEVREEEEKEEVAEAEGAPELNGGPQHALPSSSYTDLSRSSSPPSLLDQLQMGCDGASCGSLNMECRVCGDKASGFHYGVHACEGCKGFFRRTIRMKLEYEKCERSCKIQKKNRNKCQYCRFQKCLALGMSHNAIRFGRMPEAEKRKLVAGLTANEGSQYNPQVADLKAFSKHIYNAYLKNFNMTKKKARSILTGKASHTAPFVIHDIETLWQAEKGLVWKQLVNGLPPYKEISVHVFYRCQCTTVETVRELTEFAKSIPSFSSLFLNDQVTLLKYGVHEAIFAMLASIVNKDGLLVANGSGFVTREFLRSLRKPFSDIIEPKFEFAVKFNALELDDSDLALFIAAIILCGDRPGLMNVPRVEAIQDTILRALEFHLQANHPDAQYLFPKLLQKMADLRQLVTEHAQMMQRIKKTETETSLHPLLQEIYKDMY
Sequence of Vitamin D3 receptor (Homo sapiens) (P11473 whole entry, looked up): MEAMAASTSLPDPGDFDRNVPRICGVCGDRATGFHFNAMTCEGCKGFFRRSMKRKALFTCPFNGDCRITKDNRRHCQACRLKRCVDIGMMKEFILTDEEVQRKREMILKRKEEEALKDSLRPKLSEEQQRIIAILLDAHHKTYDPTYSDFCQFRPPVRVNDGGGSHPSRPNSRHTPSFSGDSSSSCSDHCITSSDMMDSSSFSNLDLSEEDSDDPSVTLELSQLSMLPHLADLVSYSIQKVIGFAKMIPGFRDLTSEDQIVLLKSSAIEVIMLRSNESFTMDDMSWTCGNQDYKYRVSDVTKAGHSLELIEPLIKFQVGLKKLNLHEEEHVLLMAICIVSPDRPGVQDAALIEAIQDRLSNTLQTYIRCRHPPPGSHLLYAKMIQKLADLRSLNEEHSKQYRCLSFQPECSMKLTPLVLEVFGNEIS
Sequence of Voltage-gated inwardly rectifying potassium channel KCNH2 (Homo sapiens) (Q12809 whole entry, looked up): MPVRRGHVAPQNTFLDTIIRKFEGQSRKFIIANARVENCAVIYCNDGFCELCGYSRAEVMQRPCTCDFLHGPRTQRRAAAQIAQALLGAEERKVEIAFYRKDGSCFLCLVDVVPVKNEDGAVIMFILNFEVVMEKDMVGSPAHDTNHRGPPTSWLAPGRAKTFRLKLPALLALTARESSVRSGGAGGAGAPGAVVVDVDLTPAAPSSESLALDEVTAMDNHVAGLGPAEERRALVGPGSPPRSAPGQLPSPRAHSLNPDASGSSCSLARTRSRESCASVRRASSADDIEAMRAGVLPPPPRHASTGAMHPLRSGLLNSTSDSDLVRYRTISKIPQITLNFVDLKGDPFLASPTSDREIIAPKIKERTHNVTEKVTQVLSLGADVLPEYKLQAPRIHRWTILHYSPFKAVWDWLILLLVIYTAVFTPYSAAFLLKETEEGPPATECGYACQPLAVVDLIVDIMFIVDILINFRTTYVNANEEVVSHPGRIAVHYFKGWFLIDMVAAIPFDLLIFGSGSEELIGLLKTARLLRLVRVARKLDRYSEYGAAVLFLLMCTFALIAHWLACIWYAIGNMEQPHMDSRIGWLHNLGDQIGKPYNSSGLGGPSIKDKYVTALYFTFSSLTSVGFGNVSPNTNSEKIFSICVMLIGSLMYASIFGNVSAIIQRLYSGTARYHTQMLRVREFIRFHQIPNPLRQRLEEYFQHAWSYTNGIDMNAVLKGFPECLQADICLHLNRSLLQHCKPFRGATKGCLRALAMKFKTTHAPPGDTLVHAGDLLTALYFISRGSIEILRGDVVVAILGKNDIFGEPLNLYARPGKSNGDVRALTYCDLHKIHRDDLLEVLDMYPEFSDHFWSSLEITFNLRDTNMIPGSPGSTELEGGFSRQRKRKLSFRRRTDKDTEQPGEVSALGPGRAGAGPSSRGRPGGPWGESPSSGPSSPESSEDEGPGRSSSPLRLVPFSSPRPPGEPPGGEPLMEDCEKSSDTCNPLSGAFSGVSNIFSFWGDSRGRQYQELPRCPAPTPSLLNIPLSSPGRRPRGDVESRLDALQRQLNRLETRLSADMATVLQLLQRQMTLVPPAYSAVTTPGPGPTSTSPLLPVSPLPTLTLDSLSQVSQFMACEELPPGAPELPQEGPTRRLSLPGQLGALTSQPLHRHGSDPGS
Sequence of Thyroid hormone receptor beta (Homo sapiens) (P10828 whole entry, looked up): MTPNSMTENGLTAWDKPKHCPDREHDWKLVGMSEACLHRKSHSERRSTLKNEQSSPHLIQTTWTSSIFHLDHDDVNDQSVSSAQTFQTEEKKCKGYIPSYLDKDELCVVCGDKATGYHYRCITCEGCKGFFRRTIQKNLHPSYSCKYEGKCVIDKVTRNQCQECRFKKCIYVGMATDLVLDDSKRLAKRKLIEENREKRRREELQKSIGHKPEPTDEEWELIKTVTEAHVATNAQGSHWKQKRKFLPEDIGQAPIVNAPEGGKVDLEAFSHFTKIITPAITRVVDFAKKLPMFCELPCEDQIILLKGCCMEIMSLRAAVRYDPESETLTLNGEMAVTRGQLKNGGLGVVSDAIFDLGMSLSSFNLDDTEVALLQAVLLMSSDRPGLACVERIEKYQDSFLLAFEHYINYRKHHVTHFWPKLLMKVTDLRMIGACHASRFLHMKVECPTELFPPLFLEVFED
Sequence of Retinoic acid receptor RXR-alpha (Homo sapiens) (P19793 whole entry, looked up): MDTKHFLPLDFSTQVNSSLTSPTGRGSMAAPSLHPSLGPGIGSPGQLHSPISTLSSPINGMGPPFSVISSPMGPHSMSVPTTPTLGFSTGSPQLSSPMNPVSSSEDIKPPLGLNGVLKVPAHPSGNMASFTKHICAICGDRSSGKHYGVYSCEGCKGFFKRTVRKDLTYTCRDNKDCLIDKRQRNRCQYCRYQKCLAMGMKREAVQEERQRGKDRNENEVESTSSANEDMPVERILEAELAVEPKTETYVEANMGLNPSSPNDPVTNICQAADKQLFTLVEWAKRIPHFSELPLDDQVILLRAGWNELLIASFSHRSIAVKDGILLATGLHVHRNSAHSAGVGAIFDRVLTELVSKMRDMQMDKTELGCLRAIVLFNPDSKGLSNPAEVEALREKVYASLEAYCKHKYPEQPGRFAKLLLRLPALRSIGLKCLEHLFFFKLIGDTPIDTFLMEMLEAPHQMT

As to `CC(C)C=O`, the molecule was classed as inactive in [1], in assay [4], in assay [5], in [7] and in assay [8]. Also, the max response in assay [2] is -3.06%; in [6], 3.23%; in assay [9], -14.5%; in assay [10] it was 8.49% (inactive). Also, the Potency result in assay [3], in [12] and in [13] was “inactive” in each case. For the same molecule, the activity change % (negative = inhibition) in [11] was -10% (inactive). Further, the activation in assay [14] was 0.787% (inactive); in assay [15], -1.3% (inactive).

For the molecule `CC(=O)c1cc(C)oc1C`, the molecule was classed as inactive in assay [1], in [4], in assay [16], in assay [7] and in [8]. Moreover, the max response in assay [2] was -4.12%; in assay [6], -2.61%; in [9], 4.07%; in assay [10] it was 0.525% (inactive). Also, the Potency entry in assay [3] and in assay [13] was “inactive” each time. In addition, in assay [11], the activity change % (negative = inhibition) is -4.91% (inactive). The figures for the activation in assay [14] and in assay [15] were -2.3% (inactive) and -0.373% (inactive), respectively.

`Cc1ccccc1C=O`: the molecule was called inactive in assay [1], in [4], in assay [5], in [16], in assay [7] and in assay [8]. The values for the max response in assay [6], in assay [9] and in assay [10] were -10.4%, 9.24% and 9.95% (inactive), respectively. Also, the Potency entry in [12] is “inactive”. For the same molecule, the activation in [14] is 3.12% (inactive).

As to `NS(=O)(=O)O`, the call in [1], in assay [4], in assay [17], in assay [16], in assay [7] and in [8] was inactive. The results for the max response in [2], in [6] and in assay [9] were -9.24%, 0.843% and 1.78%, respectively. Also, the Potency entry in assay [3], in [12] and in [13] was “inactive” in each case. In addition, the activity change % (negative = inhibition) in [11] is -4.41% (inactive). The activation in assay [14] was -0.9% (inactive).

In the case of `CCN(C(=O)N(CC)c1ccccc1)c1ccccc1`, the activation in assay [18] was -1.59% (inactive). Also, the molecule was classed as inactive in [4], in assay [7] and in assay [8]. The values for the max response in [6], in [9] and in [10] were 6.15%, -7.14% and 0.622% (inactive), respectively. For the same molecule, the activity change % (negative = inhibition) in [11] was 1.82% (inactive). In addition, in assay [13], the Potency result was “inactive”.

For `CC(=O)c1ccccc1[N+](=O)[O-]`, the max response in assay [2] is 4.84%; in assay [6], -16.2%; in [9], 5.46%; in assay [10], 5.8% (inactive). Moreover, the Potency entry in assay [3], in [12] and in [13] was “inactive” throughout. Further, the call in assay [4], in [17], in assay [5], in assay [16] and in assay [7] was inactive.

As for `Cc1ccc(Cl)cc1`, the figures for the activation in [18] and in assay [14] were -1.4% (inactive) and -2.72% (inactive), respectively. The max response in [2] was -18%; in [6] it was 0.942%; in assay [9], -3.57%. Further, the Potency result in assay [3] and in assay [13] was “inactive” in each case. The call in assay [4], in assay [16] and in assay [7] was inactive.

Consider `NCCCCCCN`, for which the max response in assay [2] was -19.3%; in assay [6], 1.96%; in assay [9], -3.24%; in assay [10], 17.1% (inactive). For the same molecule, the Potency result in assay [3], in assay [12] and in assay [13] was “inactive” in each case. Besides, the molecule was called inactive in [4], in assay [17], in assay [5], in assay [16], in assay [7] and in assay [8]. Moreover, the activation in [14] is -1.12% (inactive); in assay [15], -0.106% (inactive).

Take `CC1(N)CCC(C(C)(C)N)CC1` (stereo not drawn): the activation in [18] is 7.57% (inactive); in assay [14] it was 0.302% (inactive); in assay [15], -1.08% (inactive). Besides, the result in assay [4], in assay [5], in [16], in assay [7] and in assay [8] was inactive. Also, the max response in assay [6] was -6.34%; in [9], 4.37%; in assay [10] it was 0.335% (inactive). Further, the activity change % (negative = inhibition) in assay [11] is -1.11% (inactive). Also, the Potency result in assay [12] and in [13] was “inactive” in each case.

As for `O=[N+]([O-])c1ccc2nc[nH]c2c1`, the molecule was called inactive in assay [4], in assay [17], in assay [7] and in assay [8]. In assay [6], the max response is -26.8%. Moreover, the activity change % (negative = inhibition) in assay [11] is 5.36% (inactive). The Potency result in assay [12] and in assay [13] was “inactive” in each case. The activation in assay [15] is 0.954% (inactive).
